The list is not random: actives were taken first. Their share in the collection is about 13%.
Shiga inhibitor: blocks Shiga toxin action in Vero cells. Vero cells, Shiga toxin protein synthesis inhibition reporter. inhibition, % at 38.7 µM. hit rate 9.2% among 290,000. AID 2315; in the data active = inhibition mostly above about 28%, no sharp cut-off; inactive = mostly below about 43%; note: 0% is about no effect
HCV inh: inhibitors of hepatitis C virus infection | Huh7.5.1 HCVcc-Cre infection, luciferase reporter, 44 h | Potency, µM (doses to about 41.8 µM), for inactives: at the highest dose activity change, negative = inhibition, usual class: inhibitors | hit rate 3.4% among 340,000 | AID 651820; active = well fitted inhibition curve with a large enough effect; inconclusive = small, poorly fitted or top-dose-only effect, or another doubt; inactive = no such curve, though single readings can be large or run the other way; note: potency is the fitted concentration of half-maximal effect; % is set by controls: 0 for no effect and ±100 for the full control effect
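Compounds are dispensed onto cells plated 4 h earlier at 1,000 per well, with HCVcc-Cre virus (about 0.5 moi) added next. Following 44 h of culture, luminescent signal is measured for 15 sec after 15 min with substrate at room temperature.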
Marburg entry inh: inhibitors of Marburg virus binding or cell entry; hit rate 1.8% among 300,000; Potency, µM (top dose mostly 37.8 µM), inactives show at the top dose activity change, negative = inhibition, actives largely listed as inhibitors; Marburg virus pseudotyped entry inhibition, cell reporter; calls by dose curve; tested in HEK293 cells; note: potency is the fitted concentration of half-maximal effect; % is set by controls: 0 for no effect and ±100 for the full control effect
Cycloheximide cs: counter-screen for Shiga toxin inhibitors: cycloheximide protein synthesis inhibition. cell reporter, cycloheximide protein synthesis inhibition counterscreen. hit rate 12% among 300,000. max response, %; in the data active = max response mostly above about 13%, no sharp cut-off; inactive = mostly below about 14%; note: read at 38.3 µM for the half of the compounds with a filed dose; 0% is about no effect
FMDV inh: blocks foot and mouth disease virus | FMDV antiviral cell-based qHTS | Potency, µM (series often up to 57.9 µM), inactives show at the highest dose activity change, negative = inhibition, hits mostly inhibitors | hit rate 1.2% among 410,000; calls by dose curve; tested in HEK293T cells; note: read-out not given here; potency is the fitted concentration of half-maximal effect; % is set by controls: 0 for no effect and ±100 for the full control effect; nearly all actives have a fitted effect of over 45% in size
LASV entry inh: inhibitors of Lassa virus binding or cell entry | Lassa virus pseudotype entry inhibition, cell reporter | Potency, µM (series often up to 37.9 µM), without a hit: top-dose activity change, negative = inhibition, usual class: inhibitors | hit rate 1.2% among 300,000 | AID 540256; calls by dose curve; tested in HEK293 cells; note: potency is the fitted concentration of half-maximal effect; % is set by controls: 0 for no effect and ±100 for the full control effect; nearly all actives have a fitted effect of over 50% in size
Numbers without * were called inactive; [ ] = dose if it differs, or a comment.

How did COc1ccc(-n2nc(C(=O)NCC(=O)N3CCCCCC3)c3ccccc3c2=O)cc1OC do in these assays?
Shiga inhibitor: 15; HCV inh: 6%; Marburg entry inh: -3%[46.1 µM]; Cycloheximide cs: 24*; FMDV inh: 15%; LASV entry inh: -15%

How did CN(Cc1ccccc1)C(=O)CCSc1nc(-c2ccc3c(c2)OCO3)cc(C(F)(F)F)n1 do in these assays?
Shiga inhibitor: 7; HCV inh: 10µM*; Marburg entry inh: inconclusive; Cycloheximide cs: -3; FMDV inh: -18%; LASV entry inh: inconclusive

Results for O=c1cc(N2CCCC2)c2ccccc2o1 ?
Shiga inhibitor: 19; HCV inh: 11µM*; Marburg entry inh: 11%[46.1 µM]; Cycloheximide cs: 1; FMDV inh: -7%; LASV entry inh: -14%

What do the screens show for `CCN(CC)c1ccc2cc(C(N)=O)c(=N)oc2c1`?
Shiga inhibitor: 42; HCV inh: -26%; Marburg entry inh: inconclusive; Cycloheximide cs: 41*; FMDV inh: 3%; LASV entry inh: 23%

What do the screens show for `CC(=O)Nc1ccc(-c2ccnc3c2CC(C)(C(=O)Nc2ccc(C(C)C)cc2)O3)cc1` (stereo unspecified)?
FMDV inh: -20%

What do the screens show for `O=C(CCC1CCCN(c2ncccn2)C1)N1CCN(c2ccccn2)CC1` (stereo unspecified)?
Shiga inhibitor: 12; HCV inh: 4%; Cycloheximide cs: -1; FMDV inh: -23%

How did C=CC[C@@H](CC(=O)N[C@H](CO)Cc1ccccc1)C(=O)N[C@@H](COC(=O)[C@@H](CC=C)Cc1ccc(F)cc1)Cc1ccccc1 do in these assays?
HCV inh: inconclusive; FMDV inh: -12%

How did COc1cc2c(cc1OC)C(NC(=O)c1ccc(C)cc1)CC2=O (stereo unspecified) do in these assays?
Shiga inhibitor: -6; HCV inh: 6%; Cycloheximide cs: -4; FMDV inh: -6%

What do the screens show for `CCNc1nc(N)c(C(=O)c2ccc(Cl)s2)s1`?
Shiga inhibitor: 130*; HCV inh: inconclusive; Marburg entry inh: inconclusive; Cycloheximide cs: 44*; FMDV inh: 61%; LASV entry inh: inconclusive

What do the screens show for `Nc1nc(-c2ccccc2)cn1/N=C/c1ccccc1`?
Shiga inhibitor: 34; HCV inh: inconclusive; Marburg entry inh: inconclusive; Cycloheximide cs: 38*; FMDV inh: 46%; LASV entry inh: -6%[46.1 µM]

Results for CCOc1ccc(/C=N/NC(=O)Cc2ccccc2)cc1CN1CC2CC(C1)c1cccc(=O)n1C2 (stereo unspecified) ?
HCV inh: 7.9µM*; Marburg entry inh: -6%; FMDV inh: -3%

How did NC(=S)N/N=C/c1ccc(-n2nncc2-c2ccc(Cl)cc2)cc1 do in these assays?
Shiga inhibitor: 11; HCV inh: 13µM*; Marburg entry inh: inconclusive; Cycloheximide cs: -6; FMDV inh: -28%; LASV entry inh: 11µM*

What do the screens show for `CCOc1ccc(NC(=O)CN(C)C(=O)c2cc(S(=O)(=O)N3CCCCCC3)ccc2OC)cc1OCC`?
HCV inh: 2%; Marburg entry inh: inconclusive; FMDV inh: -18%; LASV entry inh: 3%

What do the screens show for `CC(C)(C)c1ccc(Oc2ccc(NC(=O)c3cccs3)cn2)cc1`?
Shiga inhibitor: 2; HCV inh: inconclusive; Marburg entry inh: 13µM*; Cycloheximide cs: 9; FMDV inh: 13µM*; LASV entry inh: inconclusive

How did Cc1cc2c(cc1C)NC(CC(=O)NCc1ccccc1)C(=O)N2 (stereo unspecified) do in these assays?
Shiga inhibitor: 61*; HCV inh: inconclusive; Marburg entry inh: 14%; Cycloheximide cs: 26*; FMDV inh: 58%; LASV entry inh: inconclusive

What do the screens show for `S=C(NCc1cccs1)Nc1cc(Cl)cc(Cl)c1`?
Shiga inhibitor: 18; HCV inh: inconclusive; Marburg entry inh: inconclusive; Cycloheximide cs: 14; FMDV inh: 1%; LASV entry inh: -5%[46.1 µM]

Results for CC(C)c1ccc(S(=O)(=O)c2nnn3c2nc(NCCc2ccccc2)c2sccc23)cc1 ?
FMDV inh: 9%; LASV entry inh: 4%[46.1 µM]

How did C/C(CC(=O)Nc1ccc(OCc2ccccc2)cc1)=N\NC(=O)C(=O)Nc1cccc(C)c1 do in these assays?
Shiga inhibitor: -2; HCV inh: inconclusive; Marburg entry inh: 9%; Cycloheximide cs: 28*; FMDV inh: 16%; LASV entry inh: 11%

How did O=C(N/N=C/c1ccncc1)c1cccs1 do in these assays?
Shiga inhibitor: 91*; HCV inh: 15%; Cycloheximide cs: 52*; FMDV inh: 35%

What do the screens show for `C=CCNc1nc(-c2sc(NC(=O)CC)nc2C)cs1`?
Shiga inhibitor: 96*; HCV inh: inconclusive; Marburg entry inh: inconclusive; Cycloheximide cs: 36*; FMDV inh: 41%; LASV entry inh: inconclusive

What do the screens show for `N#Cc1c2n(cnc1=O)CCCCC2`?
Shiga inhibitor: 27; HCV inh: 7%; Marburg entry inh: 15%; Cycloheximide cs: -3; FMDV inh: -23%; LASV entry inh: 1%

Results for CC1CCc2[nH]c3ccc(C(=O)Nc4ccc(C(=O)N(C)C)cc4)cc3c2C1 (stereo unspecified) ?
Shiga inhibitor: -16; Marburg entry inh: inconclusive; Cycloheximide cs: 7; FMDV inh: 23%; LASV entry inh: -17%

What do the screens show for `O=C(NCc1cc(Br)cc(Br)c1OC(=O)c1ccccc1[N+](=O)[O-])c1ccccc1`?
Shiga inhibitor: 8; HCV inh: inconclusive; Marburg entry inh: inconclusive; Cycloheximide cs: -1; FMDV inh: -17%; LASV entry inh: inconclusive

What do the screens show for `Cc1cccc(C2NC(=O)c3ccccc3N2)c1` (stereo unspecified)?
HCV inh: 10%; Marburg entry inh: inconclusive; FMDV inh: 27%; LASV entry inh: 10%

What do the screens show for `Cc1cccc(C)c1NC(=S)N/N=C/c1ccc(C(=O)O)cc1`?
Shiga inhibitor: -1; HCV inh: 4%; Marburg entry inh: 17%[46.1 µM]; Cycloheximide cs: 0; FMDV inh: 14%; LASV entry inh: 15%

How did O=C(NCc1ccccc1Cl)c1cnccc1C(F)(F)F do in these assays?
Shiga inhibitor: -14; HCV inh: 8%; Marburg entry inh: -19%; Cycloheximide cs: 9; FMDV inh: 1%; LASV entry inh: 0%

How did O=C1COc2ccc(C(=O)CCl)cc2N1 do in these assays?
Shiga inhibitor: 11; HCV inh: inconclusive; Marburg entry inh: inconclusive; Cycloheximide cs: -2; FMDV inh: 25µM*; LASV entry inh: -18%[46.1 µM]

How did CCCc1cc(C(=O)Nc2ccc(C#N)cc2)no1 do in these assays?
Shiga inhibitor: 34; HCV inh: -18%; Marburg entry inh: 1%[46.1 µM]; Cycloheximide cs: 15*; FMDV inh: 36%; LASV entry inh: -4%

What do the screens show for `Cc1ccc(N(CC(=O)NCc2ccco2)C(=O)CNS(=O)(=O)c2ccc(F)cc2)c(C)c1`?
Shiga inhibitor: 15; HCV inh: 26%; Marburg entry inh: inconclusive; Cycloheximide cs: 8; FMDV inh: -14%; LASV entry inh: -1%

What do the screens show for `CC(=O)n1c2c(c3ccccc31)OC(N)=C(C#N)C2c1ccc(C(C)C)cc1` (stereo unspecified)?
Shiga inhibitor: 83*; HCV inh: 3%; Marburg entry inh: 3%; Cycloheximide cs: 46*; LASV entry inh: -9%

High-throughput results deposited in PubChem BioAssay by National Center for Advancing Translational Sciences (NCATS).
